Screening results (PubChem)
Most compounds without a hit are left out; they make up all but 5.9% or so of the library.
GALK inhibitor = galactokinase (human) inhibition. Potency, µM (titrated, usually from 57.5 µM), for inactives: top-dose activity change, negative = inhibition, usual class: inhibitors. AID 1868. Purified GALK, Kinase-Glo residual ATP luminescence. P51570. 270,000 compounds, 0.007% hits; also: potency is read from the fitted curve at half-maximal effect
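GALK at 5 nM final was combined with compound, 35 uM ATP and 100 uM galactose in HEPES pH8.0 with MgCl2 and DTT. The reaction ran one hour at room temperature before luminescent ATP detection.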
Gal4-VP16 FLuc = Gal4-VP16 reporter inhibition counter-screen; Potency, µM (highest dose often 53.6 µM), inactives show top-dose activity, negative = inhibition, actives largely listed as inhibitors; Drosophila S2 Gal4-VP16 UAS-luciferase, luminescence, 20 h; 310,000 compounds, 3.5% hits; AID 2546;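 also: Gal4-VP16 expression switched on by copper sulfate through the metallothionein promoter; potency is read from the fitted curve at half-maximal effect; nearly all actives have a fitted effect of over 50% in size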
TrxR1 inh = rat TrxR1 inhibition | O89049 | recombinant rTrxR1, NADPH fluorescence consumption, selenite substrate | Potency, µM (doses to about 114 µM), for the others: at the top dose activity change, negative = inhibition, most hits filed as inhibitors | 390,000 compounds, 1% hits; also: potency is read from the fitted curve at half-maximal effect; nearly all actives have a fitted effect of over 65% in size
Target sequence (O89049 whole entry, looked up): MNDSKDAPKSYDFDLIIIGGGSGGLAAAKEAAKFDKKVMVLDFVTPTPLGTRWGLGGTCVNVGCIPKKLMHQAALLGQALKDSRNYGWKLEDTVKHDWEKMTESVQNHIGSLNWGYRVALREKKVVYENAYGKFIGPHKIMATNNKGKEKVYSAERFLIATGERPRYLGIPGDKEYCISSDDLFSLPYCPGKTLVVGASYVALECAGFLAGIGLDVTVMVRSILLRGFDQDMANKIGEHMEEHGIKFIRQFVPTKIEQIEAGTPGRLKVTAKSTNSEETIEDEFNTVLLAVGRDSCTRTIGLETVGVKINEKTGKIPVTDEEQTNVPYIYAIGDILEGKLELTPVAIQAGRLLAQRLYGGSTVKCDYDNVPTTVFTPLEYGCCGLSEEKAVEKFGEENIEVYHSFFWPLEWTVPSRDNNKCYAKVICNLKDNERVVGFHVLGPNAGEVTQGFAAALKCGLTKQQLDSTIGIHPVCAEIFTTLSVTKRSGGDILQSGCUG
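Rat TrxR1 (90 nM in the dispensed reagent) was pre-reduced with 400 uM NADPH for 5 min at room temperature, then incubated with compound for 15 min. After 400 uM selenite was added, NADPH fluorescence (Ex 340/Em 450 nm) was followed for 8 min.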
TrxR1 substrate = substrates of rat thioredoxin reductase 1; O89049; purified TrxR1 substrate turnover, NADPH consumption readout; AID 588456; 390,000 compounds, 0.01% hits; Potency, µM (series often up to 114 µM), for the others: at the highest dose activity change, negative = substrate turnover; also: potency is read from the fitted curve at half-maximal effect; nearly all actives have a fitted effect of over 50% in size
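Rat TrxR1, dispensed at 90 nM, was prereduced with 400 uM NADPH (final) for 5 min at ~22 deg C, then incubated with compound 15 min before 400 uM selenite. A first-read NADPH fluorescence drop versus no-compound background flagged substrates.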
RORgamma inh = inhibitors of mouse ROR gamma transcriptional activity | P51450 | Drosophila S2 Gal4-RORgamma UAS-luciferase reporter, 20 h | Potency, µM (top dose mostly 53.6 µM), inactives show top-dose activity change, negative = inhibition, actives largely listed as inhibitors | 310,000 compounds, 5.4% hits | AID 2551; also: potency is read from the fitted curve at half-maximal effect; nearly all actives have a fitted effect of over 60% in size
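Stable Schneider cell line, Gal4 DNA-binding domain fused to ROR gamma, UAS-luciferase. Cmpd 1 hr RT → CuSO4 700 uM final → 20 hr RT → luciferase reagent 10 min → luminescence.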
FBPA coupling cs = coupling enzyme interference in Giardia aldolase counter-screen; 290,000 compounds, 0.67% hits; activity change, negative = inhibition, % at 58.2 µM, hits read low; coupling enzyme system counterscreen, AmpLite Red fluorescence; AID 2472; in the data active = activity change below about -30%
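Fluorescence at 525 nm excitation and 598 nm emission measured inhibition of the coupled detection system without aldolase. Compounds (at 57.5 uM final) were preincubated 10 min at room temperature with coupling enzyme reagent before a 20 min substrate/AmpLite Red step.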
Active calls of the source: *; [ ] = dose if it differs, or a comment. Unless noted, calls follow the shape of the dose curve; as a rule, active = well fitted curve in the direction sought with a large enough effect; inconclusive = small, poorly fitted or top-dose-only effect, or another doubt; inactive = no such curve, though single readings can be large; an effect the other way counts as inactive or inconclusive. % is scaled to controls: 0 for no effect and ±100 for the full control effect.

Cc1nc2scc(-c3cccs3)c2c(=O)n1-n1cccc1 was read as GALK inhibitor 0%, TrxR1 inh -10%, TrxR1 substrate -3%, RORgamma inh -16%[0.365 µM] and FBPA coupling cs 5.
For C=CCSc1nc(N(CC)CC)c2sccc2n1 the results were GALK inhibitor 1%, Gal4-VP16 FLuc -17%, TrxR1 inh 7%[57.1 µM], TrxR1 substrate 7%[57.1 µM], RORgamma inh 11µM* and FBPA coupling cs 2.
Cc1cccc(NC(=O)c2ccc3ccccc3n2)c1C was read as GALK inhibitor 2%, Gal4-VP16 FLuc inconclusive, TrxR1 inh 8%, TrxR1 substrate -5%, RORgamma inh 1.8µM* and FBPA coupling cs 0.
For Cc1ccc(CNC(=O)c2ccc(Cn3nc(C)c(Cl)c3C)o2)cc1 the results were GALK inhibitor 0%, Gal4-VP16 FLuc 1%, TrxR1 inh 40µM*, TrxR1 substrate 6%, RORgamma inh 17% and FBPA coupling cs 2.
`COc1ccc(C(=O)CSC#N)cc1OC` gave GALK inhibitor -1%, Gal4-VP16 FLuc inconclusive, TrxR1 inh -9%[57.1 µM], TrxR1 substrate 8%[57.1 µM], RORgamma inh 16µM* and FBPA coupling cs 1.
CCN/N=C(\Cc1nc2ccccc2[nH]1)c1ccccc1 was read as GALK inhibitor 13%, Gal4-VP16 FLuc -15%, TrxR1 inh -24%, TrxR1 substrate -5%[57.1 µM], RORgamma inh inconclusive and FBPA coupling cs 1.
`CN(C)c1ccc(-c2nc3ccccn3c2/N=C/c2ccc(Br)cc2)cc1` gave GALK inhibitor 3%, Gal4-VP16 FLuc 8.9µM*, TrxR1 inh 19%, TrxR1 substrate 10%, RORgamma inh 7.1µM* and FBPA coupling cs -6.
COc1ccc(C(=O)Oc2cc(C)[nH]c(=O)c2[N+](=O)[O-])cc1 was read as Gal4-VP16 FLuc -15%, TrxR1 inh 9%, TrxR1 substrate -5%, RORgamma inh -7% and FBPA coupling cs 5.
For CCCC(=O)NC(c1ccco1)c1cc(Cl)c2cccnc2c1O (stereo unspecified) the results were GALK inhibitor 0%, Gal4-VP16 FLuc 3.5µM*, TrxR1 inh 21%[57.1 µM], TrxR1 substrate -22%[57.1 µM], RORgamma inh 4µM* and FBPA coupling cs -7.
C=CCOc1ccc(-c2nc3c(c(=O)[nH]c(=O)n3CCCC)n2C)cc1Br was read as GALK inhibitor 0%, Gal4-VP16 FLuc 1%, TrxR1 inh 5%, TrxR1 substrate 7%, RORgamma inh 12% and FBPA coupling cs 0.
C=CCN1C(=O)C(CC(=O)NCC)SC1=Nc1ccccc1CC (stereo unspecified) was read as GALK inhibitor 7%, Gal4-VP16 FLuc 0%, TrxR1 inh 16%, TrxR1 substrate 6%[57.1 µM], RORgamma inh 28% and FBPA coupling cs 1.
For Cc1ccc(CN(C)C(=O)C2CCCN2C(=O)c2cccs2)o1 (stereo unspecified) the results were GALK inhibitor 3%, Gal4-VP16 FLuc -15%, TrxR1 inh 10µM*, TrxR1 substrate 9%, RORgamma inh 2% and FBPA coupling cs 1.
For CCC(=O)OCC(=O)C1(OC(=O)CC)C(C)CC2C3C(Cl)CC4=CC(=O)C=C[C@@]4(C)C3C(O)C[C@@]21C (stereo partly specified) the results were Gal4-VP16 FLuc -27%, RORgamma inh 13µM* and FBPA coupling cs -2.
`CCCCc1nnc(NC(=O)C23CC4CC(CC(NC(C)=O)(C4)C2)C3)s1` gave GALK inhibitor 1%, Gal4-VP16 FLuc 0%, TrxR1 inh -8%, TrxR1 substrate -4% and RORgamma inh 1%.
Cc1cc(C)cc(N2C(=O)CC(Sc3nnnn3-c3ccccc3)C2=O)c1 (stereo unspecified) was read as GALK inhibitor 0%, Gal4-VP16 FLuc 7.1µM*, TrxR1 inh 11µM*, TrxR1 substrate 16% and RORgamma inh inconclusive.
`CCC(=O)Nc1ccc(NC(=S)NC(=O)/C=C/c2ccccc2)cc1` gave GALK inhibitor -3%, Gal4-VP16 FLuc inconclusive, TrxR1 inh -17%, TrxR1 substrate -11%, RORgamma inh 13µM* and FBPA coupling cs 1.
Screening COc1ccccc1NC(=S)NCc1ccc(S(N)(=O)=O)cc1 returned GALK inhibitor 3%, Gal4-VP16 FLuc -16%, TrxR1 inh 18%[57.1 µM], TrxR1 substrate 10%[57.1 µM], RORgamma inh -22% and FBPA coupling cs 3.
For Cc1cc(C(=O)Nc2nnc(C(F)(F)F)s2)cs1 the results were GALK inhibitor 6%, Gal4-VP16 FLuc 5%, TrxR1 inh 15%, TrxR1 substrate 4%, RORgamma inh 6% and FBPA coupling cs -35*.
`C=C1C(n2cnc3c(=O)[nH]c(N)nc32)C[C@H](O)[C@H]1CO` (stereo partly specified) gave Gal4-VP16 FLuc -4% and RORgamma inh -30%.
COc1ccc(N2C(=O)CC(Sc3n[nH]c(-c4ccccc4)n3)C2=O)cc1 (stereo unspecified) was read as GALK inhibitor 5%, Gal4-VP16 FLuc -83%, TrxR1 inh 2µM*, TrxR1 substrate 5%[57.1 µM], RORgamma inh 11µM* and FBPA coupling cs 0.
`O=c1c(-c2ccc(F)cc2)nc2cnc(N3CCNCC3)nc2n1Cc1ccc(F)cc1` gave Gal4-VP16 FLuc inconclusive, RORgamma inh 14µM* and FBPA coupling cs 2.
`COC(=O)CCC(=O)OC1(C)C(=O)C2=CN(C3CCCC3)C(c3ccc(OC)cc3)=CC2=C(Br)C1=O` (stereo unspecified) gave GALK inhibitor -2%, Gal4-VP16 FLuc -3%, TrxR1 inh -10%, TrxR1 substrate -16%, RORgamma inh 0% and FBPA coupling cs -41*.
`Fc1ccc(-c2n[nH]c(=S)c3ccccc23)cc1` gave GALK inhibitor 5%, Gal4-VP16 FLuc 16µM*, TrxR1 inh 13%, TrxR1 substrate 5%, RORgamma inh 7.1µM* and FBPA coupling cs 0.
`Cc1ccc([C@H]2C(C#N)=C(N)Oc3cc(C)oc(=O)c32)o1` gave GALK inhibitor 1%, Gal4-VP16 FLuc inconclusive, TrxR1 inh -37%, TrxR1 substrate 9%[57.1 µM], RORgamma inh -115% and FBPA coupling cs 6.
CCOC(C)OCC was read as Gal4-VP16 FLuc -2% and RORgamma inh 2%.
Screening CCCN(CCC)CCCNC(=O)CCNS(=O)(=O)c1ccc(Br)cc1 returned Gal4-VP16 FLuc -16%, TrxR1 inh 7%, TrxR1 substrate 2%, RORgamma inh 9% and FBPA coupling cs 0.
